PubChem BioAssay (NCI)
The panel holds about 79,000 compounds, 15% with a hit somewhere; the sample as a whole holds those more often. Unmarked numbers belong to inactive results. The source made the active and inactive calls. No stated cut-off is given here; in the data, active means growth inhibition above about 70%; inactive means the rest.

Columns and labels:
[1] = NCI Yeast Anticancer Drug Screen. Data for the rad50 strain (AID 155);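 further: 0% = growth of vehicle-only cultures of the same strain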; details: S. cerevisiae rad50 strain growth inhibition, stronger effect = higher value
How it was run: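 Inhibition values express reduced yeast growth in compound-treated cultures relative to vehicle-treated controls.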

[2] = NCI Yeast Anticancer Drug Screen. Data for the mec2-1 strain (AID 157); details: S. cerevisiae mec2-1 strain, stronger effect = higher value
How it was run: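 Strain: mec2-1 (DNA repair/cell cycle alteration). Compound exposure, then growth measured; inhibition expressed relative to vehicle.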

[3] = NCI Yeast Anticancer Drug Screen. Data for the sgs1 mgt1 strain (AID 161);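 further: 0% = growth of cultures given vehicle only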; details: S. cerevisiae sgs1 mgt1 strain, stronger effect = higher value
How it was run: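 Mutant yeast exposed to compound; growth scored against vehicle-only wells.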

[4] = NCI Yeast Anticancer Drug Screen. Data for the cln2 rad14 strain (AID 165);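 further: 0% = growth equal to vehicle treated cultures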; details: S. cerevisiae cln2 rad14 strain, stronger effect = higher value
How it was run: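 Compounds are applied to the cln2 rad14 yeast strain, and growth is then compared with that of vehicle-treated cultures to give inhibition.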

[5] = NCI Yeast Anticancer Drug Screen. Data for the bub3 strain (AID 167); details: S. cerevisiae bub3 mutant strain, stronger effect = higher value
How it was run: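 Steps: expose the mutant yeast strain to compound; grow alongside vehicle-treated cultures; measure growth; express inhibition against the vehicle cultures.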

[6] = NCI Yeast Anticancer Drug Screen. Data for the mlh1 rad18 strain (AID 175); details: S. cerevisiae mlh1 rad18 strain growth inhibition, stronger effect = higher value
How it was run: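 Read-out is yeast growth inhibition, calculated against vehicle-only controls. The compound was applied to a strain engineered with DNA damage repair alterations.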

[7] = at 5.0 µM (retest, dose inferred, filed as 0.5)
[8] = at 50.0 µM (retest, dose inferred, filed as 5.0)

SMILES | growth inhibition [1, 7] | growth inhibition [1, 8] | growth inhibition ([1]; at 50.0 µM) | growth inhibition [2, 7] | growth inhibition [2, 8] | growth inhibition ([2]; at 50.0 µM) | growth inhibition [3, 7] | growth inhibition [3, 8] | growth inhibition ([3]; at 50.0 µM) | growth inhibition [4, 7] | growth inhibition [4, 8] | growth inhibition ([4]; at 50.0 µM) | growth inhibition [5, 7] | growth inhibition [5, 8] | growth inhibition ([5]; at 50.0 µM) | growth inhibition [6, 7] | growth inhibition [6, 8] | growth inhibition ([6]; at 50.0 µM)
C=CCOc1ccc(C2(c3ccc(OCC=C)cc3)C(=O)Nc3ccccc32)cc1 | 1% | 90% (active) | 84.1% (active) | -8% | 92% (active) | 86.8% (active) | 8% | 90% (active) | 89.2% (active) | 24% | 91% (active) | 86.5% (active) | 6% | 93% (active) | 87.9% (active) | 5% | 88% (active) | 86.6% (active)
COc1ccc(CSC2=C(C#N)C(=O)NC3(CCCCC3)S2)cc1 | 23% | 11% | 3.6% | -1% | 4% | 2.25% | 23% | 14% | 6.2% | -1% | 16% | 28.5% | 6% | 6% | -13.2% | 18% | -2% | 7.75%
CC1CCCCN(CCN(Cc2ccccc2)c2ccccc2)C1 (stereo not given) | -1% | 32% | 58.1% | 2% | 29% | 45.9% | 10% | 75% (active) | 73.8% (active) | 4% | 37% | 80.8% (active) | 5% | 52% | 58% | 8% | 42% | 54.1%
S=C(NC/C(Br)=C/Br)Nc1cccc2ccccc12 | -30% | 99% (active) | 86% (active) | -18% | 99% (active) | 89.8% (active) | -21% | 99% (active) | 85.6% (active) | -5% | 99% (active) | 88.8% (active) | -25% | 99% (active) | 90.7% (active) | -13% | 99% (active) | 81.3% (active)
O=C(CCc1ccccc1)COC(=O)c1ccc([N+](=O)[O-])cc1 | -13% | -14% | -10.4% | -2% | -25% | 3.45% | -6% | 8% | -3.6% | -26% | -14% | 10.9% | -1% | -7% | 55% | -15% | -23% | 16.4%
CCOP(=O)(OCC)OC1c2[nH]ccc2-c2cc(C(=O)OC)[nH]c2C1OC (stereo not given) | 3% | 11% | 12.5% | 0% | 10% | 25.9% | -3% | 17% | 83.2% (active) | -6% | 6% | 5.9% | 3% | -2% | 21.5% | -5% | 15% | 61.4%
CC(C)C[P+](c1ccccc1)(c1ccccc1)c1ccccc1 | 0% | 23% | 62.6% | -3% | 54% | 58.9% | -34% | 9% | 50.6% | -5% | 10% | 49.5% | -7% | 24% | 54.2% | 12% | 45% | 73.9% (active)
Cn1c(=O)ccc2cc(C(=O)c3ccccc3)ccc21 | 7% | 22% | 30.2% | -9% | 7% | 6.95% | -9% | -5% | 14.4% | 39% | 51% | 35.4% | -7% | 46% | 16.8% | 9% | 45% | 65.7%
CC(CCC(=O)O)[C@H]1CCC2[C@H]3C(CC[C@@]21C)[C@@]1(C)CCC(O)C[C@H]1C[C@@H]3O (stereo not given in full) | -11% | 46% | 75.1% (active) | -13% | 56% | 73.2% (active) | -10% | 60% | 79.3% (active) | 2% | 73% (active) | 73% (active) | -13% | 86% (active) | 56.1% | -26% | 76% (active) | 71.6% (active)
N#CCCN(CCC#N)c1ccc(C(Sc2ccccc2)C(NC(=O)c2cc([N+](=O)[O-])ccc2Cl)C(=O)Sc2ccccc2)cc1 (stereo not given) | 29% | 74% (active) | 75.7% (active) | 25% | 93% (active) | 58.8% | 30% | 85% (active) | 51.3% | 16% | 37% | 51.6% | 22% | 91% (active) | 74.7% (active) | 47% | 85% (active) | 73.3% (active)
